Measured values reported in PubChem BioAssay (NCATS).
Results filed as inconclusive are left out. The source made the active and inactive calls. Calls follow the shape of the dose curve; as a rule, active = well fitted curve in the direction sought with a large enough effect; inconclusive = small, poorly fitted or top-dose-only effect, or another doubt; inactive = no such curve, though single readings can be large; an effect the other way counts as inactive or inconclusive.

Tests used:
UISO = assay: qHTS assay to identify novel small-molecules to repurpose for Merkel cell carcinoma treatment (AID 1296009); details: MCC and control cell lines, CellTiter-Glo viability, 72 h; series mostly up to 46 µM; also: nearly all actives have a fitted effect of over 60% in size
Summary of the method: (§1)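 After compound transfer in DMSO, plates were kept 72 hr at 37 degree celsius. Luminescent ATP signal from CellTiter-Glo served as viability measure, normalized against DMSO and no-cell controls.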

WaGa = assay: as above; details: MCC and control cell lines, CellTiter-Glo viability, 72 h; series mostly up to 46 µM
Summary of the method: as §1

C33A = assay: Primary qHTS to identify gynecologic anti-cancer compounds using libraries of approved drugs and bioactive compounds (AID 1345084); details: Gynecologic cancer cell panel viability, ATPlite luminescence, 48 h; series mostly up to 57.5 µM; also: nearly all actives have a fitted effect of over 55% in size
Summary of the method: (§2)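 Luminescence from the ATPlite ATP-monitoring reagent indicates viable cell number; lower signal means cytotoxicity. Cells received compound 16 h after seeding and were exposed for 48 h across five concentrations.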

CAOV3 = assay: as above; details: Gynecologic cancer cell panel viability, ATPlite luminescence, 48 h; series mostly up to 57.5 µM
Summary of the method: as §2

CASKI = assay: as above; details: Gynecologic cancer cell panel viability, ATPlite luminescence, 48 h; series mostly up to 57.5 µM
Summary of the method: as §2

Es-2 = assay: as above; details: Gynecologic cancer cell panel viability, ATPlite luminescence, 48 h; series mostly up to 57.5 µM
Summary of the method: as §2

HeLa = assay: as above; details: Gynecologic cancer cell panel viability, ATPlite luminescence, 48 h; series mostly up to 57.5 µM
Summary of the method: as §2

Hek293T = assay: as above; details: Gynecologic cancer cell panel viability, ATPlite luminescence, 48 h, control line for the selectivity index; series mostly up to 57.5 µM
Summary of the method: as §2

JEG-3 = assay: as above; details: Gynecologic cancer cell panel viability, ATPlite luminescence, 48 h; series mostly up to 57.5 µM
Summary of the method: as §2

OV90 = assay: as above; details: Gynecologic cancer cell panel viability, ATPlite luminescence, 48 h; series mostly up to 57.5 µM
Summary of the method: as §2

PA-1 = assay: as above; details: Gynecologic cancer cell panel viability, ATPlite luminescence, 48 h; series mostly up to 57.5 µM
Summary of the method: as §2

Tov-21-G = assay: as above; details: Gynecologic cancer cell panel viability, ATPlite luminescence, 48 h; series mostly up to 57.5 µM
Summary of the method: as §2

Tov112D = assay: as above; details: Gynecologic cancer cell panel viability, ATPlite luminescence, 48 h; series mostly up to 57.5 µM
Summary of the method: as §2

[1] = Drug repurposing screens with cells derived from glioblastoma tumor samples (AID 1345199); details: GBM patient neurospheres viability, ATP luminescence, 48 h; also: nearly all actives have a fitted effect of over 40% in size
Summary of the method: (§3)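 Four patient lines of CD133+ GBM neurospheres were screened at several concentrations; hits were retested in those lines plus three slower-growing GBM lines, using 48-hour treatment and ATP-based viability.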

astro = assay: as above; details: viability, ATP luminescence, 48 h; series mostly up to 45.9 µM
Summary of the method: as §3

SKOV3 = assay: Primary qHTS to identify gynecologic anti-cancer compounds using libraries of approved drugs and bioactive compounds (AID 1345084); details: Gynecologic cancer cell panel viability, ATPlite luminescence, 48 h; series mostly up to 57.5 µM; also: nearly all actives have a fitted effect of over 55% in size
Summary of the method: as §2

[2] = qHTS assay to identify inhibitors of the type 1 interferon - major histocompatibility complex class I in skeletal muscle: Counter screen cell viability and HiBit confirmation (AID 1347412); details: iHSKM muscle cells + IFN-b, HiBiT or CellTiter-Glo, 24 h; Potency: HiBiT; Viability, at 45.9 µM (top of the series); also: nearly all actives have a fitted effect of over 60% in size
Summary of the method: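 Luminescence read-out: Nano-Glo HiBiT lytic signal from C-terminally HiBiT-tagged HLA-B in CRISPR-edited human myoblasts, plus CellTiter Glo ATP as viability counter screen. IFN-beta 4.0 ng/ml; 24 hrs treatment at 37 C, 5% CO2.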

[3] = at 45.9 µM (top of the series), tumour line B
[4] = at 45.9 µM (top of the series), tumour line D
[5] = at 46 µM (top of the series), tumour line A
[6] = at 46.1 µM (top of the series), tumour line C
% is scaled to controls: 0 for no effect and ±100 for the full control effect.

Cc1ccccc1C(=O)N1CC/C(=N\OS(=O)(=O)O)c2ccc(Cl)cc21
inactive: Potency (UISO) | Potency (WaGa) | Potency (C33A) | Potency (CAOV3) | Potency (CASKI) | Potency (Es-2) | Potency (HeLa) | Potency (Hek293T) | Potency (JEG-3) | Potency (OV90) | Potency (PA-1) | Potency (Tov-21-G) | Potency (Tov112D) | activity, negative = cell killing [1, 3] -4.66% | activity, negative = cell killing [1, 4] -7.25% | activity, negative = cell killing [1, 5] -14.2% | activity, negative = cell killing [1, 6] 2.94% | Potency (astro)

O=C(OCC(O)CO)c1ccccc1Nc1ccnc2c(C(F)(F)F)cccc12 (configuration not stated)
inactive: Potency (UISO) | Potency (WaGa) | Potency (C33A) | Potency (CAOV3) | Potency (CASKI) | Potency (Es-2) | Potency (HeLa) | Potency (Hek293T) | Potency (JEG-3) | Potency (OV90) | Potency (PA-1) | Potency (Tov-21-G) | Potency (Tov112D)

O=C1CC2(CCCC2)CC(=O)N1CCNCC1COc2ccccc2O1 (configuration not stated)
inactive: Potency (UISO) | Potency (WaGa) | Potency (C33A) | Potency (CAOV3) | Potency (CASKI) | Potency (Es-2) | Potency (HeLa) | Potency (Hek293T) | Potency (JEG-3) | Potency (OV90) | Potency (PA-1) | Potency (SKOV3) | Potency (Tov-21-G) | Potency (Tov112D) | Potency (astro)

CC(=O)[C@@]1(O)CC[C@H]2[C@@H]3C[C@H](C)C4=CC(=O)CC[C@]4(C)[C@H]3CC[C@@]21C
inactive: Potency (UISO) | Potency (WaGa) | Potency (C33A) | Potency (CAOV3) | Potency (CASKI) | Potency (Es-2) | Potency (HeLa) | Potency (Hek293T) | Potency (JEG-3) | Potency (OV90) | Potency (PA-1) | Potency (SKOV3) | Potency (Tov-21-G) | Potency (Tov112D) | activity, negative = cell killing [1, 3] -5.63% | activity, negative = cell killing [1, 4] -15.6% | activity, negative = cell killing [1, 6] -11.3% | Potency (astro) | Potency [2]

Nc1c(I)cc(I)c(C(=O)N(CCC(=O)O)c2ccccc2)c1I
inactive: Potency (UISO) | Potency (WaGa) | Potency (C33A) | Potency (CAOV3) | Potency (CASKI) | Potency (Es-2) | Potency (HeLa) | Potency (Hek293T) | Potency (JEG-3) | Potency (OV90) | Potency (PA-1) | Potency (Tov-21-G) | Potency (Tov112D)

Cc1ccccc1N1CCN(CCc2nnc3n2CCCC3)CC1
inactive: Potency (UISO) | Potency (WaGa) | Potency (C33A) | Potency (CAOV3) | Potency (CASKI) | Potency (Es-2) | Potency (HeLa) | Potency (Hek293T) | Potency (JEG-3) | Potency (OV90) | Potency (PA-1) | Potency (SKOV3) | Potency (Tov-21-G) | Potency (Tov112D) | activity, negative = cell killing [1, 3] -2% | activity, negative = cell killing [1, 6] 19.6% | Potency (astro)

CC(C(=O)O)c1ccc(/C=C2\CCCCC2=O)cc1 (configuration not stated)
inactive: Potency (UISO) | Potency (WaGa) | Potency (C33A) | Potency (CAOV3) | Potency (CASKI) | Potency (Es-2) | Potency (HeLa) | Potency (Hek293T) | Potency (JEG-3) | Potency (OV90) | Potency (PA-1) | Potency (Tov-21-G) | Potency (Tov112D) | activity, negative = cell killing [1, 3] -2.39% | activity, negative = cell killing [1, 4] -17% | activity, negative = cell killing [1, 5] -27.9% | activity, negative = cell killing [1, 6] 3.8% | Potency (astro)

NC(=O)NS(=O)(=O)c1ccc(Cl)cc1
inactive: Potency (UISO) | Potency (WaGa) | Potency (C33A) | Potency (CAOV3) | Potency (CASKI) | Potency (Es-2) | Potency (HeLa) | Potency (Hek293T) | Potency (JEG-3) | Potency (OV90) | Potency (PA-1) | Potency (Tov-21-G) | Potency (Tov112D)

C[C@H]1NCc2cc(-c3ccc4c(=O)c(C(=O)O)cn(C5CC5)c4c3OC(F)F)ccc21
inactive: Potency (UISO) | Potency (WaGa) | Potency (C33A) | Potency (CAOV3) | Potency (CASKI) | Potency (Es-2) | Potency (HeLa) | Potency (Hek293T) | Potency (JEG-3) | Potency (OV90) | Potency (PA-1) | Potency (Tov-21-G) | Potency (Tov112D) | activity, negative = cell killing [1, 3] 3.7% | activity, negative = cell killing [1, 4] 27.3% | activity, negative = cell killing [1, 5] -27.3% | activity, negative = cell killing [1, 6] -18% | Potency (astro)

C[C@H]1C[C@H](O)c2ccsc2S1(=O)=O
inactive: Potency (UISO) | Potency (WaGa) | Potency (C33A) | Potency (CAOV3) | Potency (CASKI) | Potency (Es-2) | Potency (HeLa) | Potency (Hek293T) | Potency (JEG-3) | Potency (OV90) | Potency (PA-1) | Potency (Tov-21-G) | Potency (Tov112D)
